Assay results taken from ChEMBL document CHEMBL3988442, “University of Dundee, Small-Polar-MMV Screening Library” (2021).
The campaign covered roughly 69,000 compounds. About 420 (0.61%) showed an effect of 50% or more. This excerpt belongs to a sample that is enriched for strong results.

target: T1, Histidine--tRNA ligase (Leishmania infantum) (UniProt A4I591); assay: Leishmania infantum Histidine tRNA synthetase (LdHisRS); type: functional; design: scale not given: in the data most compounds retested in dose-response had high values; conditions: 30 µM
T1 sequence (whole entry): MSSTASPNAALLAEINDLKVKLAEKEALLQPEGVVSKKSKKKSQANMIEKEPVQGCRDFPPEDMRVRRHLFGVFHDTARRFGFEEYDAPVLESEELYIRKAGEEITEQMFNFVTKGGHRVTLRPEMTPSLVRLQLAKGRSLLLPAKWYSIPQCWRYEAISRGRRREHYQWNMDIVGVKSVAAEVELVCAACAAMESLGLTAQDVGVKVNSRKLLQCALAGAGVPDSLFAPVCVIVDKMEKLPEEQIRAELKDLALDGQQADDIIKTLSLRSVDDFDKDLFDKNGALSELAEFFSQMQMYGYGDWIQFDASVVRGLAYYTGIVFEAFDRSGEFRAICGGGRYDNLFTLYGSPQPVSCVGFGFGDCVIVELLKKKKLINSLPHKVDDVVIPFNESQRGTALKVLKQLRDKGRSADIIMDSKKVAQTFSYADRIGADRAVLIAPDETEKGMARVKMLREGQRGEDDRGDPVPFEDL

| SMILES | Percent Effect |
| --- | --- |
| COc1cc(CNc2cnn(C)c2)cc2c1OCCO2 | 53.6% |
| CN(C)CCN1CCCC12CCN(C(=O)c1cccn1C)CC2 | 5.88% |
| NC(=O)[C@@H]1CN2CCN(C(=O)C3CC3)C[C@@H]2[C@H]1c1ccccc1 | 2.04% |
| COc1ccc(F)c(CN2CC(=O)N(c3ccccc3C)CC2C)c1 (stereo not drawn) | 31.3% |
| CC(Nc1nc(-c2ccccc2)nc2c1CCNCC2)c1cccnc1 (stereo not drawn) | 16.4% |
| CC(C)CNc1nc(C(=O)/N=c2\[nH]nc(C(C)(C)C)s2)cs1 | 1.91% |
| CC(=O)N(Cc1noc(C)n1)C1CCN(Cc2ccc(C#N)cc2)C1 (stereo not drawn) | 17.1% |
| O=C1[C@H]2CC[C@H](CN(Cc3ccccc3OC(F)F)C2)N1CC1CC1 | 28.9% |
| CC(=O)Cc1c(C)nn(-c2cncc(C(N)=O)c2)c1C | 16.5% |
| Cn1nc2c(cc1=O)CN(Cc1nc(-c3ccsc3)no1)CC2 | 27.6% |
| Cc1cccc(CO[C@@H]2CC[C@H]3[C@H]2OCCN3Cc2cc(C)on2)n1 | 22.2% |
| O=C(c1cnccn1)N1C[C@@H]2CC[C@H](C1)N(C(=O)Cc1ccsc1)C2 | 12.3% |
| Cc1nnc(N2CCc3cnc(C(C)C)nc3C2)c(C#N)c1C | 46.7% |
| Cn1cc(NC(=O)CCc2ccsc2)ccc1=O | 103% |
| CC(=O)Nc1ccc2nc(CN(C)Cc3noc(C)n3)ccc2c1 | 18.4% |
| Cn1nc2c(cc1=O)CN(CCc1nc3ccccc3c(=O)[nH]1)CC2 | 53.9% |
| CNc1[nH]nc(N)c1C(=O)Nc1ccc(OC)cc1 | 27.5% |
| CN1C[C@@H](F)[C@@H](OCc2nc3ccc(C#N)cc3[nH]2)C1 | 25% |
| O=C(O)CNc1cc(-c2nccnc2N2CCCC2)c2cc[nH]c2n1 | 20.2% |
| O=C(c1cc(=O)n(-c2ccccc2)[nH]1)N1CCCC(c2ccn[nH]2)C1 (stereo not drawn) | 59% |
| N#Cc1ccsc1N1CCC(Sc2ncc[nH]2)C1=O (stereo not drawn) | 20.4% |
| CO[C@@H]1CC[C@H]2[C@H]1OCCN2Cc1ccc(F)c(F)c1 | 8.33% |
| c1cnc(N2C[C@H]3CCN(c4cccnc4)C[C@H]3C2)nc1 | 23.1% |

| SMILES | Percent Effect |
| --- | --- |
| Cc1nc2c(c(=O)[nH]1)CN(C(=O)CC[C@@H]1CCCN3CCCC[C@H]13)C2 | 3.54% |
| c1ccc(Cc2noc(CN3CCc4cncnc4C3)n2)cc1 | 43% |
| CC(C)NC(=O)N1CC[C@H]2N(C)CC[C@@]2(C(=O)Nc2cccnc2)CC1 | 9.91% |
| CC(C)(C)NC[C@@H]1CCC[C@@H]2CN(Cc3csnn3)C[C@@H]21 | 17.1% |
| NC(=O)CN1CCN(CC2CC2)c2ccccc21 | 56.2% |
| Cc1cc(CNc2ccc3nc(C)sc3c2)no1 | 58.6% |
| CN1CCN(c2ccccc2NC(=O)NCCc2ccc(O)cc2)CC1 | 21.5% |
| N#Cc1ccc(N2CCCC3(CCN(c4cccnc4)CC3)C2)cc1 | 51.4% |
| O=c1[nH]c2cc3c(cc2cc1CN1CCCC1c1ccccn1)CCC3 (stereo not drawn) | 43.4% |
| CC(C)Nc1nc(N2CCCC2)nc2c1CN(C)CC2 | 5.56% |
| Cc1nc(C(=O)N2CCN(C(=O)C3CCC3)[C@@H]3CS(=O)(=O)C[C@@H]32)cs1 | 2.67% |
| COC(=O)N1C[C@H]2CC[C@@H]1CN(Cc1cscn1)C2 | 22.9% |
| Cc1ccccc1CN1C[C@@H]2CC[C@H](C1)N(CC1CCC1)C2=O | 34.4% |
| CCCn1nc2c(cc1=O)CN(Cc1nc(C)c3ccccc3n1)CC2 | 27.1% |
| c1cnnc(N2CCCC(NCc3nc(-c4cccs4)no3)C2)c1 (stereo not drawn) | 24.7% |
| O=C(c1ccncc1)N1C[C@@H]2CCN(c3cccnc3)C[C@@H]2C1 | 23.5% |
| O=C(N[C@H]1CCCC[C@@H]1O)c1ccc2nc(-c3ccccc3)[nH]c2c1 | 3.96% |
| Cc1nc(CCN)cc(N2CCC(O)(c3ccccc3)C2)n1 (stereo not drawn) | 7.04% |
| CC(C)c1nc(CC(=O)Nc2nc(CN3CCCCCC3)cs2)cs1 | 53.3% |
| CN(C)C(=O)c1cccc(NC(=O)Cc2cc(F)ccc2F)n1 | 19.7% |
| N#Cc1ccc(CNCC2(c3ccccc3)CCOCC2)cc1 | 42.9% |
| Nc1cc(N2CCCC(COc3ccc(F)cc3)C2)ncn1 (stereo not drawn) | 28.9% |
| O=C(C1CCOCC1)N1C[C@H]2C[C@H](OCc3ccccc3)C[C@H]2C1 | 12.9% |

| SMILES | Percent Effect |
| --- | --- |
| Cc1nnc(NCC2(c3ccccc3)CC2)c(C#N)c1C | 9.62% |
| Cn1nc2c(cc1=O)CN(CC(=O)Nc1nncs1)CC2 | 6.06% |
| Cc1cc(C)cc(NC(=O)Nc2c(O)oc3ccccc3c2=O)c1 | 16.1% |
| Cc1nnc(NCc2ccccc2S(=O)(=O)N(C)C)c(C#N)c1C | 22% |
| O=C1CC[C@@H]2[C@@H](CCN2C(=O)c2ccsc2)N1Cc1ccncc1 | 14.7% |
| CN1CCN(Cc2cnn(-c3ccccc3Cl)c2)[C@H]2CS(=O)(=O)C[C@H]21 | 5.71% |
| Cc1nn(C)cc1NC(=O)CC1CCN(CCc2ccccc2)CC1 | 5.67% |
| COc1cnc(N2CC(N3CCOCC3)C2)nc1-c1ccnn1C | 92.2% |
| O=C(c1ccnnc1)N1C[C@H]2CN(Cc3cccc(F)c3)C(=O)[C@H]2C1 | 0.917% |
| CCn1cc(CNc2ccc3nccnc3c2)cn1 | 90.9% |
| Cn1cc(NC(=O)N2CCC(Cc3ccccc3)CC2)ccc1=O | 101% |
| CC(C(=O)NCc1ccc(N2CCNC(=O)C2)cc1)n1cncn1 (stereo not drawn) | 52% |
| O=C1CC(c2ccc(C(=O)O)cc2)c2ncn(-c3ccccc3F)c2N1 (stereo not drawn) | 51.7% |
| CCCN(CCC)C(=O)c1cnn(C)c1C | -4% |
| c1cncc(N2CCC3(CCCN(c4ccncc4)C3)CC2)c1 | 15.3% |
| COC(=O)c1ccc(OC)c(Cn2cc(Br)cn2)c1 | 1.12% |
| Cc1ccc(CN2CCN(Cc3nccn3C)[C@H]3CS(=O)(=O)C[C@H]32)o1 | 16.8% |
| CN1C(=O)[C@H]2CC[C@@H]1CN(C(=O)Nc1cccc3ccccc13)C2 | 68.6% |
| CN(C)C(=O)CN1C[C@@H]2CC[C@H](C1)N(Cc1ccc3nsnc3c1)C2 | 11.3% |
| Cc1ccc(N2CCCC(N(C)c3nn4cc(C)nc4s3)C2)nn1 (stereo not drawn) | 15.9% |
| O=C(Cc1ccccc1)N1CC[C@@H]2CNS(=O)(=O)[C@@H]2CC1 | 28.1% |
| O=C(Nc1cccn(Cc2ccccc2)c1=O)c1ccncc1F | 68.6% |
| O=C1O[C@@H]2CN(S(=O)(=O)N3CCCC3)C[C@@H]2N1CCc1cccc(Cl)c1 | 7.29% |

| SMILES | Percent Effect |
| --- | --- |
| CCn1ncnc1C1CC(=O)NCc2nc(N3CCOCC3)sc21 (stereo not drawn) | 25.3% |
| Cc1ccncc1C(=O)N1CC[C@@]2(O)CCN(C3CCCCC3)C[C@H]2C1 | 14.5% |
| O=C1O[C@@H]2CN(c3cnccn3)C[C@@H]2N1CCCc1ccc(F)cc1 | 11% |
| COc1ccccc1S(=O)(=O)N1CCN(C)[C@@H]2CS(=O)(=O)C[C@@H]21 | -6.67% |
| Cc1ccc(N2CCc3sc(C(=O)N4CCOCC4)cc32)nn1 | 50% |
| O=C([C@H]1COC[C@H]2CN(c3ncc(F)cn3)C[C@H]21)N1CCOCC1 | 1.71% |
| O=C(c1ccccc1)N1C[C@@H]2CCCO[C@@H]2[C@H](N2CCCC2)C1 | 22.8% |
| O=C(C[C@H]1[C@H]2CN(Cc3ccsc3)C[C@@H]12)N1CCCC1 | 15.5% |
| CN1CCCCC1c1cncc(N2CCC(O)CC2)n1 (stereo not drawn) | 14.5% |
| COc1cc(CC(=O)Nc2cccc(C(=O)N(C)C)n2)ccc1C | 54% |
| c1ccc(-c2noc(CN3CCc4cncnc4C3)n2)nc1 | 36% |
| NCC1Cc2cc(Oc3cc(F)c(CN4CCCC4)c(F)c3)ccc2O1 (stereo not drawn) | 57.5% |
| CCc1c(C(=O)N2CCN(C)[C@@H]3CS(=O)(=O)C[C@@H]32)[nH]c2ccccc12 | 11% |
| CCc1cc(C(C)Nc2nc(-c3cccnc3)nc3c2CNC3)on1 (stereo not drawn) | 17.1% |
| Cn1nc2c(cc1=O)CN(CC1CCCCO1)CC2 (stereo not drawn) | 104% |
| Cc1noc([C@H]2C[C@H]3OCC[C@H]3N(S(C)(=O)=O)C2)n1 | -20.2% |
| O=C(NCC1CC1)[C@H]1C[C@H]2OCC[C@H]2N(Cc2ccoc2)C1 | 10.5% |
| Cc1nnc(NCc2ccccc2F)c(C#N)c1C | 49.5% |
| Cc1ccc(N2CCC3(CC2)COCCN(c2nccs2)C3)nn1 | 58.5% |
| COCc1ccccc1CNc1nnc(C)c(C)c1C#N | 12.3% |
| O=C1NCCN1C1CCCN(Cc2coc(-c3ccc(F)cc3)n2)C1 (stereo not drawn) | 24.6% |
| Cc1cc(-c2nn(C)c(Cl)c2CN2CCOCC(O)C2)no1 (stereo not drawn) | 15.2% |
| COC(=O)c1ccc(OC)c(CN2CCN(CC(C)C)C(=O)C2C)c1 (stereo not drawn) | 10.8% |

| SMILES | Percent Effect |
| --- | --- |
| Cc1cc(C(=O)N2C[C@H]3CC[C@@H]2CN(C)C3)ccc1Cl | 7.14% |
| CCc1ncc2c(n1)CN(Cc1nc(-c3ccccn3)no1)CC2 | 22.7% |
| COc1cccc(SCCCn2cnc3c(N)ncnc32)c1 | 4.08% |
| O=C1CC(c2ccc(C(=O)O)cc2)c2ncn(-c3ccccc3)c2N1 (stereo not drawn) | 52.4% |
| O=C(CS(=O)(=O)Cc1csc(-c2ccc(F)cc2)n1)NCC1CC1 | 48.2% |
| Cc1c(CN2CCCCC2)c(O)n(CCCO)c(=O)c1C#N | 45.4% |
| O=C1C[C@H]2CC[C@@H](CN1)N2C(=O)CCc1ccccc1 | 8.39% |
| CC1=N[C@@]2(CC[C@@H]3CN(C(=O)NC(C)C)C[C@@H]32)C(=O)N1CC1CC1 | 11.1% |
| O=C1CC(c2ccccc2C(F)(F)F)c2sc(N3CCOCC3)nc2N1 (stereo not drawn) | 5% |
| Cn1cccc(NC(=O)NCCc2cccc(O)c2)c1=O | 55% |
| CC(C)c1ncc2c(n1)CN(Cc1nnc(Cc3ccccc3)o1)CC2 | 33% |
| NC(=O)c1ccc(N2CCCCC2)c(NC(=O)c2cc(Br)ccc2F)c1 | 36.8% |
| CCOc1cccc(C(=O)N2C[C@H]3CC[C@@H]2CN(C(=O)C2CCC2)C3)c1 | 4% |
| CNC(=O)[C@@]12CCO[C@@H]1CCN(S(=O)(=O)c1ccccc1C)C2 | 5% |
| O=C(c1ccco1)N1C[C@H]2CCCN(Cc3ccoc3)[C@H]2C1 | 16.4% |
| CN(Cc1ccc2c(c1)OCO2)C(=O)c1ccc(=O)n(C)c1 | 5.33% |
| CS(=O)(=O)N[C@@H]1CN(C(=O)c2cccnc2)[C@@H]2CCCO[C@@H]21 | 8.26% |
| NCC(c1ccc(Cl)cc1)N1CCc2sccc2C1 (stereo not drawn) | 13.7% |
| c1cncc(-c2ccc3c(c2)CCC32CCN(Cc3nccs3)CC2)c1 | 48% |
| Cc1nn(C)c(C)c1C1CCCN1Cc1nc(C)c2ccccc2n1 (stereo not drawn) | 46% |
| Cc1nnc([C@@]23CCO[C@@H]2CCN(Cc2nccs2)C3)o1 | 7.92% |
